Measurements: PubChem BioAssay (NCI)
This is part of a sample that, as a whole, favours compounds with a hit. Of some 83,000 tested, about 20% had one in any assay.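 Method: cells in 96-well plates; compound added at one concentration; 48 h incubation; percent growth measured; values under 10 scored active.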 Active and inactive are the calls of the source.

Tested on: SK-MEL-28 melanoma
Assay: NCI-60 one-dose screen, 48 h (100 = growth as untreated, 0 = no growth, -100 = all killed)
Conditions: 10 µM unless noted

Row | SMILES | growth
1 | CC(C)(C)N1CCC1CN (configuration not stated) | 105% (inactive)
2 | C=C1C(=O)O[C@H]2[C@H]1CC/C(COC(=O)c1cc3cc(OC)ccc3[nH]1)=C\CC[C@@]1(C)O[C@@H]21 | -80.8% (active)
3 | CC[C@]1(O)C[C@@H]2CN(CCc3c([nH]c4ccccc34)[C@@](C(=O)OC)(c3cc4c(cc3OC)N(C)[C@H]3[C@@](O)(C(N)=O)[C@H](O)[C@]5(CC)[C@@H]6C[C@@H]6CN6CC[C@]43[C@@H]65)C2)C1 | 68.1% (inactive)
4 | Cc1nn(-c2ccc(F)cc2)c2ncnc(Nc3ccc(NC(=O)Nc4ccc(Cl)c(C(F)(F)F)c4)cc3)c12 | 17.8% (inactive)
5 | O=C(N/N=C/c1ccccc1O)c1ccccc1Nc1ccnc(C(F)(F)F)c1 | 28.3% (inactive)
6 | CC(=O)O[C@H]1[C@@H]2OC(=O)C(CSc3ccccc3)[C@@H]2C[C@H]2O[C@]2(C)CC/C=C(\C)CCC[C@@H]1C (some centres not stated) | 37.7% (inactive)
7 | C#CCOc1ccc2ncnc(N3CCC(NC(=O)CCl)CC3)c2c1 | 77.5% [8.25 µM] (inactive)
8 | CCC(=O)c1ccc(Cl)s1 | 99.6% (inactive)
9 | O=C1CC[C@H](c2ccc(O)c3c2C(=O)[C@@H]2O[C@@H]2C3=O)c2cccc(O)c21 | -7.72% (active)
10 | COc1ccc(S(=O)(=O)N2CC3(COC3)C2)cc1NC(=O)c1[nH]c(C)c2c1CCCCC2=O | 73.7% (inactive)
11 | O=C1/C(=C/c2ccc3c(c2)OCO3)SC(=S)N1CCc1ccc(O)cc1 | 104% (inactive)
12 | Oc1ccccc1-c1nnc(CNc2ccc(Cl)cc2)o1 | 32.2% (inactive)
